Measurements taken from publication PMC4336329 (PLoS ONE, 2015).
About 2,200 (0.71%) of roughly 310,000 compounds showed an effect of 50% or more. Effects have a minus sign here. For the sample, strong results were picked, then their nearest neighbours and some compounds at random.

Molecular target: human ether-à-go-go-related gene (hERG) potassium channel (human, UniProt Q12809)
Assay: primary screen, population patch clamp on CHO cells stably expressing hERG; higher = less effect of the substance

human ether-à-go-go-related gene (hERG) potassium channel, sequence (Q12809 whole entry, looked up): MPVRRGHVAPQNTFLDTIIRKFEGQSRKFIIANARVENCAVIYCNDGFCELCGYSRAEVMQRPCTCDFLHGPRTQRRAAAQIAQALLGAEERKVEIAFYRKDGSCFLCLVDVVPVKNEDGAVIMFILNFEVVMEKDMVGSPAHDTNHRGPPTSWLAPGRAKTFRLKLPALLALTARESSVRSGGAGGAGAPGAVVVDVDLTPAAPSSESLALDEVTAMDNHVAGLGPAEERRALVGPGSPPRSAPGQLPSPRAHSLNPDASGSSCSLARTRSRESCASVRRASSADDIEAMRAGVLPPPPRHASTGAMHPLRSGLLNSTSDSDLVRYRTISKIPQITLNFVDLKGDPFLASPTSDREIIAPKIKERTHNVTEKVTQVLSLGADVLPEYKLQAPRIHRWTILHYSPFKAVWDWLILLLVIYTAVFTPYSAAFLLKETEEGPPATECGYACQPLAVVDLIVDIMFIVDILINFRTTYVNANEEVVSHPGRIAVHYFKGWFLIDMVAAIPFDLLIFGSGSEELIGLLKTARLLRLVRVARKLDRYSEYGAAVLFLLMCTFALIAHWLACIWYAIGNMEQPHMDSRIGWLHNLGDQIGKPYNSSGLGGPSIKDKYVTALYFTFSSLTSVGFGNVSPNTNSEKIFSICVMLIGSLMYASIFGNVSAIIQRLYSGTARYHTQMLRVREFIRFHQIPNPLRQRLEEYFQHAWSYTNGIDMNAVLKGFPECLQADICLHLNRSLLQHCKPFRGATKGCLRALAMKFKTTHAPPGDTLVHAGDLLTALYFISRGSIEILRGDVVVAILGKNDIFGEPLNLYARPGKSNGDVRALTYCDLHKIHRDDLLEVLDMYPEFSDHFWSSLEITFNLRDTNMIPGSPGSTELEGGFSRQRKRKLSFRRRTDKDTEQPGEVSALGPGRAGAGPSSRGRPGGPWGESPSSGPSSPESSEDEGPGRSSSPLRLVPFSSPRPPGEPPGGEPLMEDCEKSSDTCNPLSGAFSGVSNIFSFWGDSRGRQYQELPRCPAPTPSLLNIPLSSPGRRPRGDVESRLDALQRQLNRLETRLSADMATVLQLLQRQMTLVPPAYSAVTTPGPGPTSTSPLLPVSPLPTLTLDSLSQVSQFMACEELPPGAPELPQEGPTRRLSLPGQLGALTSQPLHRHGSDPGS

Going from `COc1ccc(C(=O)Nc2nc(N3C(=O)c4ccccc4C3=O)n(-c3ccccc3)n2)cc1` to `CCOc1ccccc1NC(=O)C(OC(=O)c1ccccc1O)c1ccccc1` (stereo not drawn), the “hERG current change (%, negative = inhibition) at 1uM” value falls from 3.14% to -2.03%.

First: CSc1ncc(Sc2ccccc2)c(C(=O)O)n1
Second: Cc1ccccc1-c1noc(CCC(=O)NCCc2ccccc2)n1
The “hERG current change (%, negative = inhibition) at 1uM” value of the first is lower: 10.3% for the first, 10.4% for the second.

Compared with `O=C(CSc1nnc(NC(=O)c2ccc(F)cc2F)s1)NC1CC1`, `Cn1nc2c(c1C(=O)N1CCCC(C(=O)c3cc(F)ccc3F)C1)CCCC2` (stereo not drawn) is lower in “hERG current change (%, negative = inhibition) at 1uM” value: 14.9% for the first, 10.8% for the second.

Going from `COc1cc(OC)cc(-c2nnc(Nc3nc4c(F)cccc4s3)o2)c1` to `Cc1cc(N2CCN(c3nc4ccccc4s3)CC2)n2ncnc2n1`, the “hERG current change (%, negative = inhibition) at 1uM” value falls from 6.96% to -74.9%.

First: O=C(c1ccc2c(=O)n(CC3CCCO3)c(=S)[nH]c2c1)N1CCN(c2ccccc2)CC1 (stereo not drawn)
Second: Cc1cc(N2CCN(c3ccccc3)CC2)n2ncnc2n1
The “hERG current change (%, negative = inhibition) at 1uM” value of the first is higher: 3.81% for the first, -7.73% for the second.

Compared with `O=C(CCNS(=O)(=O)c1cccs1)N1CCN(c2cccc(C(F)(F)F)c2)CC1`, `CC(=O)Nc1ccc(S(=O)(=O)N2CCN(c3cc(C)nc4ncnn34)CC2)cc1` is lower in “hERG current change (%, negative = inhibition) at 1uM” value: -2.16% for the first, -9.05% for the second.

Going from `C=CCn1c(C2CC2)n[nH]c1=S` to `Cc1cccn2c(=O)nc(SCC(=O)N3CCC(C)CC3)nc12`, the “hERG current change (%, negative = inhibition) at 1uM” value rises from 1.66% to 2.05%.

Compared with `O=C(NCc1ccc(Cl)cc1)c1noc2c1CCCCC2`, `CO/N=C(\Cn1ncc(NC2CCCCC2)c(Br)c1=O)c1ccc(Cl)cc1` is higher in “hERG current change (%, negative = inhibition) at 1uM” value: -6.49% for the first, -1.74% for the second.

Going from `O=C(CSc1nc(=O)n2ccccc2n1)N1CCC(Cc2ccccc2)CC1` to `Cc1cccn2c(=O)nc(SCC(=O)N3CCC(Cc4ccccc4)CC3)nc12`, the “hERG current change (%, negative = inhibition) at 1uM” value falls from -27.4% to -69.2%.

First: O=S(=O)(NC1CCC(NS(=O)(=O)c2c(F)cccc2F)CC1)c1ccc2c(c1)OCCO2 (stereo not drawn)
Second: Cc1cc(N2CCN(S(=O)(=O)c3ccc4ccccc4c3)CC2)n2ncnc2n1
The “hERG current change (%, negative = inhibition) at 1uM” value of the first is higher: 10.7% for the first, -48.4% for the second.

First: Cc1ccc(C(=O)NCCN2C3=NC[C@@H](Cc4ccccc4)N3C[C@H]2Cc2ccc(O)cc2)cc1Br
Second: Cc1ccc(C(=O)N[C@@H](C)CN2C3=NC[C@H](Cc4ccccc4)N3C[C@H]2Cc2ccc(O)cc2)cc1Br
The “hERG current change (%, negative = inhibition) at 1uM” value of the first is higher: -4.33% for the first, -68.1% for the second.

First: Cc1ccc(C(=O)N[C@@H](C)CN2C3=NC[C@H](C(C)C)N3C[C@H]2Cc2ccc(O)cc2)cc1Br
Second: COc1ccc(C[C@H]2CN3C(=NC[C@@H]3C(C)C)N2C[C@H](C)NC(=O)c2ccc(C)c(Br)c2)cc1
The “hERG current change (%, negative = inhibition) at 1uM” value of the first is higher: -34.3% for the first, -41.9% for the second.

First: C/C=C(\C)C(=O)NCCN1C2=NC[C@H](Cc3ccc(O)cc3)N2C[C@@H]1Cc1ccc(OC)cc1
Second: COc1ccc(C[C@H]2CN3C(=NC[C@@H]3Cc3ccc(O)cc3)N2CCNC(=O)c2ccc(C)c(Br)c2)cc1
The “hERG current change (%, negative = inhibition) at 1uM” value of the first is higher: 10.6% for the first, -18.4% for the second.

Going from `COc1ccc(C[C@@H]2CN3C(=NC[C@@H]3C)N2C[C@H](C)NC(=O)c2ccc(C)c(Br)c2)cc1` to `COc1ccc(C[C@H]2CN3C(=NC[C@@H]3Cc3ccc(O)cc3)N2C[C@H](C)NC(=O)c2ccc(C)c(Br)c2)cc1`, the “hERG current change (%, negative = inhibition) at 1uM” value falls from -56.4% to -60.1%.

Going from `C/C=C(\C)C(=O)NCCN1C2=NC[C@H](C)N2C[C@@H]1Cc1ccc(OC)cc1` to `CCCS(=O)(=O)N1CCN(C(=O)COc2ccc(OC)cc2)CC1.O=C(O)C(=O)O`, the “hERG current change (%, negative = inhibition) at 1uM” value rises from 7.75% to 11.7%.

Compared with `Cc1cc(Cl)cc(Br)c1OCCCCn1cncn1`, `Cc1cc(N2CCN(S(=O)(=O)c3ccc(Br)cc3)CC2)n2ncnc2n1` is lower in “hERG current change (%, negative = inhibition) at 1uM” value: -0.515% for the first, -84.8% for the second.

First: Cc1cc(=O)[nH]c(N/N=C/c2cccc([N+](=O)[O-])c2)n1
Second: Cc1cc(N2CCN(c3ccc(F)cc3)CC2)n2ncnc2n1
The “hERG current change (%, negative = inhibition) at 1uM” value of the first is higher: 9.49% for the first, -14.8% for the second.

Going from `CC1(c2nnc(Cc3ccccc3)o2)CC(c2ccccc2[N+](=O)[O-])=NO1` (stereo not drawn) to `Cc1cc(N2CCN(C(c3ccccc3)c3ccccc3)CC2)n2ncnc2n1`, the “hERG current change (%, negative = inhibition) at 1uM” value rises from 0.886% to 8.18%.

Compared with `Cc1c(NC(=O)c2ccc(Cl)s2)c(=O)n(-c2ccccc2)n1C`, `O=C(Nc1ccc(Nc2ccccc2)cc1)C(Cl)(Cl)Cl` is lower in “hERG current change (%, negative = inhibition) at 1uM” value: 8.57% for the first, 7.95% for the second.

Compared with `CCCCNC(=O)CCCCCNS(=O)(=O)c1ccc(Br)cc1`, `O=C(CN(C(=O)c1csnn1)c1ccccc1C(F)(F)F)NC1CCCCC1` is higher in “hERG current change (%, negative = inhibition) at 1uM” value: -26.3% for the first, 14.5% for the second.

Compared with `Cc1cc(N2CCN(C/C=C/c3ccccc3)CC2)n2ncnc2n1`, `Cc1cc(N2CCN(S(=O)(=O)Cc3ccccc3)CC2)n2ncnc2n1` is higher in “hERG current change (%, negative = inhibition) at 1uM” value: -52.2% for the first, -11.4% for the second.
